Assay [1] in a line: growth inhibition of wild-type GFP E. coli, dose response, h38 mutant RFP, cherry-pick (AID 977622). The following applies: activity change: E. coli mixed culture, total growth OD600 at 50 uM, at 50 µM.
Assay [2] concerns E. coli h38 humanized mutant ribosome RFP fluorescence, mixed culture, 24 h. The assay is described as above. The following applies: h38 mutant RFP at 50 uM; at 50 µM.

The whole screen tested about 1,900 compounds, of which fewer than 10 were called active. Roughly 39% stayed inconclusive and do not appear here.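 Rule for the calls: active = Green signal of the normal strain falls at least twice as much as red signal of the resistant mutant, with overall culture growth loss under a set limit; inconclusive = no clear call, values can overlap the other calls; inactive = the rest.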 These entries were drawn from the full list.

For the compound `CN(C)CCCN(C(=O)CCOc1ccccc1)c1nc2c(F)cccc2s1`, the activity change was -10.6% in assay [1] and -7.27% in assay [2]. Besides, the result in assay [1] was inactive.
For `CC(NC(=O)c1ccc(CS(=O)(=O)c2ccc(Cl)cc2)o1)c1ccc2c(c1)OCCO2` (stereo unspecified), the figures for the activity change in assay [1] and in assay [2] were -24.9% and 17.5%, respectively. Besides, the compound was called inactive in assay [1].
With `NS(=O)(=O)c1ccc(NC(=O)c2cc(Cl)sc2Cl)cc1`, in assay [1], the activity change was 0.867% and the result was inactive. Also, the activity change in assay [2] is 13.3%.
On to `CC(C)(CC(=O)O)CC(=O)NCc1c(Cl)cccc1Sc1ccc(Cl)cc1`, for which, in assay [1], the activity change was -12.9% and the compound was classed as inactive.
Consider `C[C@H]1CN([C@@H](C)CO)C(=O)c2c(c3ccccc3n2C)-c2ccccc2CO[C@@H]1CN(C)Cc1ccncc1`, for which, in assay [1], the activity change is -20.6% and the compound was classed as inactive. The activity change in assay [2] was -32.1%.
With `CCCCc1n(CC(=O)c2ccc(Cl)cc2)c2ccccc2[n+]1C`, in assay [1], the activity change is -11.8% and the compound was classed as inactive. Also, the activity change in assay [2] amounted to 5.85%.
For the compound `Cc1noc(C)c1NC(=O)Nc1ccc2c(c1)C(=O)N([C@H](C)CO)C[C@H](C)[C@H](CN(C)C(=O)Nc1ccc3c(c1)OCO3)OCCCC[C@H](C)O2`, in assay [1], the activity change is -22% and the outcome was inactive. Also, the activity change in assay [2] is -9.02%.
For `Cc1cccc(-c2ccc([C@H]3[C@@H](CO)N4CCCCN(S(=O)(=O)c5ccccc5C)C[C@@H]34)cc2)c1` the same measures were -22.4%, “inactive” and 18.9%.
Turning to `Cc1ccccc1CSCC(=O)Nc1ccccc1F`, in assay [1], the activity change worked out at 0.464% and the outcome was inactive. In addition, the activity change in assay [2] was -14.9%.
Consider `Cc1ccc(-n2nnnc2SCC(=O)NC2CCCc3ccccc32)cc1` (stereo unspecified), for which the compound was classed as inactive in assay [1]. The activity change in assay [2] stood at 6.43%.
With `Cc1ccc(C(=O)Nc2cccc3[nH]c(C(F)(F)F)nc23)cc1`, in assay [1], the activity change is -24.3% and the outcome was inactive. In addition, in assay [2], the activity change is -27.5%.
On to `CS(=O)(=O)Nc1ccccc1C(=O)NCCSc1ccccc1`, for which the outcome in assay [1] was inactive. The activity change in assay [2] was -11.5%.
As to `O=C(C[n+]1ccn(-c2ccccc2)c1)c1ccc([N+](=O)[O-])cc1`, in assay [1], the activity change is -2.75% and the compound was called inactive. Further, the activity change in assay [2] is -5.23%.
As for `CCOC(=O)c1cnc2ccccc2c1NCc1ccco1`, in assay [1], the activity change is -29.3% and the compound was classed as inactive. The activity change in assay [2] was -3.48%.
Turning to `NC(=O)C1CCN(c2cc(Cl)ccc2[N+](=O)[O-])CC1`, in assay [1], the activity change was -7.61% and the compound was called inactive. Also, the activity change in assay [2] was -0.291%.
The corresponding values for `COCCn1c(SCc2nc3ccccc3s2)nc2ccccc21` are 15.3%, “inactive” and 9.77%.
Consider `CC(=O)c1cccc(NC(=O)COC(=O)CCC(=O)c2ccc(F)cc2)c1`, for which the values for the activity change in assay [1] and in assay [2] were -8.28% and 14.5%, respectively. The result in assay [1] was inactive.
With `OCCC1CN(Cc2cnc(-c3ccc(Cl)cc3)nc2)CCN1C1CCCCC1` (stereo unspecified), in assay [1], the activity change was -4.88% and the outcome was inactive.
`CN1c2ccccc2-c2nc3ccccc3n2C1c1ccncc1` (stereo unspecified): in assay [1], the activity change is -2.28% and the result was inactive. In assay [2], the activity change was -4.12%.
The corresponding values for `C=C1c2cc3c(cc2NC(=S)N1Cc1ccccc1)OCO3` are -19.2%, “inactive” and -23.6%.
On to `CC(=O)c1cccc(NC(=O)C2CCCN(S(C)(=O)=O)C2)c1` (stereo unspecified), for which, in assay [1], the activity change was found to be 4.2% and the compound was classed as inactive.
For `CC(C)CC#Cc1ccc([C@@H]2[C@@H](CO)N3C(=O)CN(C(=O)Cc4ccccc4)C[C@@H]23)cc1`, in assay [1], the activity change was 9.26% and the call was inactive. Also, in assay [2], the activity change stood at 19.9%.
Take `OC(COc1ccc(Cl)cc1)CN1CCN(c2ccccn2)CC1` (stereo unspecified): in assay [1], the activity change is -8.02% and the result was inactive.
Take `CN(CC(=O)Nc1cccc(F)c1)C(=O)Cn1c(=O)oc2ccccc21`: in assay [1], the activity change was 2.16% and the outcome was inactive. For the same compound, the activity change in assay [2] is 60%.
As for `CCN(CC)S(=O)(=O)c1ccc(O)c(C(=O)OCC(=O)NC23CC4CC(CC(C4)C2)C3)c1`, in assay [1], the activity change was -19.8% and the result was inactive.
On to `CC1(CCC(=O)N2CCCC(N3CCN(c4ccc(F)cc4)CC3)C2)CC1` (stereo unspecified), for which the activity change in assay [1] is -2.02%; in assay [2] it was 22.3%. Also, in assay [1], the compound was called inactive.
As for `CCc1ccc(NC(=O)CCc2c(C)nn(-c3ccc(N4CCCCC4)nn3)c2C)cc1`, in assay [1], the activity change is -4.17% and the call was inactive. Also, the activity change in assay [2] was -12.8%.
Consider `COc1cccc(C(=O)c2c[nH]c(C(=O)NCc3cccnc3)c2)c1`, for which, in assay [1], the activity change was -3.41% and the compound was called inactive. The activity change in assay [2] was found to be 13.5%.
For the compound `COc1ccc(NS(=O)(=O)c2cc(NC(=O)CNC(=O)c3cccc(OC)c3)ccc2C)cc1`, in assay [1], the activity change was -27.6% and the compound was classed as inactive. For the same compound, the activity change in assay [2] was -12.3%.
`O=C(Nc1ccc(Cl)cn1)c1ccc([N+](=O)[O-])o1`: in assay [1], the activity change is -3.86% and the outcome was inactive. Moreover, the activity change in assay [2] came to 54.7%.
On to `COc1cccc(CC(=O)OC(C)C(=O)NCc2ccc3c(c2)OCO3)c1` (stereo unspecified), for which, in assay [1], the activity change was -31% and the outcome was inactive. In assay [2], the activity change is 6.13%.
For the compound `O=S(=O)(Cc1ccccc1)N1CCCCN2[C@@H](CO)[C@H](c3ccc(C#Cc4ccccc4)cc3)[C@@H]2C1`, the activity change is 2.15% in assay [1] and 11.8% in assay [2]. Moreover, in assay [1], the call was inactive.
Consider `Nc1[nH]c(C(=O)c2ccccc2)c(-c2ccc(Cl)cc2)c1C(=O)NCCc1c[nH]c2ccccc12`, for which, in assay [1], the activity change is -15.2% and the compound was called inactive. In addition, the activity change in assay [2] was 2%.
For `Cc1ccccc1-n1c([C@@H]2C[C@H]2c2ccccc2)n[nH]c1=S`, in assay [1], the activity change was -23.8% and the outcome was inactive.
Regarding `COc1ccc(OC)c(NC(=O)COC(=O)CCNc2ccccc2OC)c1`, the values for the activity change in assay [1] and in assay [2] were -9.13% and -0.869%, respectively. For the same compound, the result in assay [1] was inactive.
With `Cc1ccc(NC(=O)c2ccc3c(c2)OCO3)cc1S(=O)(=O)N1CCOCC1`, in assay [1], the activity change is -35.8% and the outcome was inactive. Further, in assay [2], the activity change is -6.07%.
For `COc1ccc(NC(=O)CN(c2ccccc2OC)S(=O)(=O)c2cccs2)cc1Cl`, the results for the activity change in assay [1] and in assay [2] were -14.2% and 19%, respectively. For the same compound, in assay [1], the result was inactive.
Consider `Cc1cccc(OCCC(=O)N(C)CC(=O)Nc2cccc3ccccc23)c1`, for which, in assay [1], the activity change is -25.4% and the result was inactive. In addition, the activity change in assay [2] came to 27.9%.

Values taken from PubChem BioAssay AID977622 (Broad Institute, 2014).
